Source: PubChem BioAssay (NCI)
About 79,000 compounds went through this panel and 15% of them were active in at least one assay; those are over-represented in the sample as a whole. Values without a mark were called inactive. The source made the active and inactive calls. Cut-off read from the data, not from the text of the source: active = growth inhibition above about 70%; inactive = the rest.

Legend:
[1] = NCI Yeast Anticancer Drug Screen. Data for the rad50 strain (AID 155);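 note: 0% = growth of vehicle-only cultures of the same strain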; conditions: S. cerevisiae rad50 strain growth inhibition, stronger effect = higher value
Method in brief: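 Cells are treated with compound, grown, and their growth is then scored against vehicle-only cultures of the same repair-deficient yeast strain.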

[2] = NCI Yeast Anticancer Drug Screen. Data for the mec2-1 strain (AID 157); conditions: S. cerevisiae mec2-1 strain, stronger effect = higher value
Method in brief: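 Vehicle-treated cultures served as reference for growth inhibition of compound-exposed mec2-1 yeast.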

[3] = NCI Yeast Anticancer Drug Screen. Data for the sgs1 mgt1 strain (AID 161);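 note: 0% = growth of cultures given vehicle only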; conditions: S. cerevisiae sgs1 mgt1 strain, stronger effect = higher value
Method in brief: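 Inhibition of yeast growth, normalised to vehicle-treated controls, is reported for a strain bearing genetic alterations in DNA damage repair.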

[4] = NCI Yeast Anticancer Drug Screen. Data for the cln2 rad14 strain (AID 165);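 note: 0% = growth equal to vehicle treated cultures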; conditions: S. cerevisiae cln2 rad14 strain, stronger effect = higher value
Method in brief: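 Each compound was tested on cln2 rad14 yeast. Inhibition of growth was calculated against vehicle-exposed controls.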

[5] = NCI Yeast Anticancer Drug Screen. Data for the bub3 strain (AID 167); conditions: S. cerevisiae bub3 mutant strain, stronger effect = higher value
Method in brief: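 Part of a panel of yeast mutants defective in DNA damage repair or cell cycle regulation. Each strain is grown with compound, and inhibition is calculated relative to solvent-treated cultures.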

[6] = NCI Yeast Anticancer Drug Screen. Data for the mlh1 rad18 strain (AID 175); conditions: S. cerevisiae mlh1 rad18 strain growth inhibition, stronger effect = higher value
Method in brief: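 Vehicle-treated cultures served as the reference for growth inhibition in a yeast strain carrying DNA damage repair alterations exposed to each compound.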

[7] = at 5.0 µM (retest, dose inferred, filed as 0.5)
[8] = at 50.0 µM (retest, dose inferred, filed as 5.0)

SMILES	growth inhibition [1, 7]	growth inhibition [1, 8]	growth inhibition ([1]; at 50.0 µM)	growth inhibition [2, 7]	growth inhibition [2, 8]	growth inhibition ([2]; at 50.0 µM)	growth inhibition [3, 7]	growth inhibition [3, 8]	growth inhibition ([3]; at 50.0 µM)	growth inhibition [4, 7]	growth inhibition [4, 8]	growth inhibition ([4]; at 50.0 µM)	growth inhibition [5, 7]	growth inhibition [5, 8]	growth inhibition ([5]; at 50.0 µM)	growth inhibition [6, 7]	growth inhibition [6, 8]	growth inhibition ([6]; at 50.0 µM)
COC12C=CC(CC1)c1c2c(O)c2ccncc2c1O (configuration not stated)	9%	89% (active)	58.1%	-3%	81% (active)	56.7%	4%	87% (active)	70%	-3%	68%	55.9%	18%	95% (active)	59.8%	-3%	86% (active)	64.8%
OC1c2cccn2-c2cc(Cl)ccc2SC1c1ccccc1 (configuration not stated)	2%	97% (active)	97% (active)	1%	98% (active)	82.3% (active)	15%	97% (active)	96.2% (active)	-7%	97% (active)	93.2% (active)	24%	97% (active)	95.6% (active)	8%	97% (active)	94.8% (active)
Cn1c(=O)c2c(ncn2CCCCOc2ccc3c(c2)[n+]([O-])nc(N)[n+]3[O-])n(C)c1=O	4%	38%	44%	14%	23%	51.9%	5%	34%	69.9%	-23%	52%	69%	-8%	63%	56.5%	32%	82% (active)	75.8% (active)
CN(c1ccc(Cl)cc1)S(=O)(=O)c1cccc([N+](=O)[O-])c1	-6%	52%	42.7%	-13%	71% (active)	42.8%	-6%	62%	70.8% (active)	27%	48%	48.4%	-28%	90% (active)	78% (active)	-11%	51%	58.9%
O=S(=O)(Nc1ccccc1Cl)c1ccccc1	19%	80% (active)	74.8% (active)	1%	88% (active)	81.7% (active)	4%	91% (active)	78.7% (active)	24%	81% (active)	73.1% (active)	-32%	90% (active)	81.1% (active)	-2%	84% (active)	69.2%
C/C=C/C/C=C/CCC(=O)C1OC1C(N)=O (configuration not stated)	98% (active)	99% (active)	92.3% (active)	99% (active)	99% (active)	93.3% (active)	99% (active)	99% (active)	93.3% (active)	98% (active)	99% (active)	91.4% (active)	99% (active)	98% (active)	91.8% (active)	99% (active)	99% (active)	91.8% (active)
CCCCCCCCCCN(CCCCCCCCCC)CC(O)c1cc(-c2ccccc2)nc2ccccc12 (configuration not stated)	-1%	74% (active)	36.2%	-2%	34%	21.9%	-22%	93% (active)	38.8%	0%	26%	-18.1%	0%	58%	26.9%	4%	57%	55%
Cc1ccccc1NC(=O)CSC(N)=O	2%	26%	82.1% (active)	-1%	34%	60.4%	1%	36%	91.8% (active)	5%	6%	55%	1%	66%	87.3% (active)	0%	29%	83% (active)
O=C(CC1(O)C(=O)Nc2c(Cl)cccc21)c1ccc(Cl)cc1 (configuration not stated)	9%	45%	18.6%	8%	29%	20.8%	-19%	36%	33.8%	17%	71% (active)	19.4%	10%	72% (active)	19.4%	-7%	54%	28.3%
